# Screening results: PubChem BioAssay, Buhrlage Lab, Dana-Farber Cancer Institute and Novartis Institutes for BioMedical Research (Cambridge, Mass)
# In the library only some 12% were active in any assay of this set; here they are far more common.
# USP8 block = human USP8 deubiquitinase inhibition; inhibition, % at 20 µM; P40818; AID 1645853; 47,000 compounds, 4.2% hits; purified USP8, Ub-rhodamine cleavage fluorescence, 30 min
# USP7 inh = blocks human USP7 ubiquitin-rhodamine cleavage. Q93009. purified USP7, Ub-rhodamine cleavage fluorescence. inhibition, % at 20 µM. 47,000 compounds, 0.3% hits. AID 1645854
# USP17 inh = blocks human USP17 ubiquitin-rhodamine cleavage | A8MUK1 | purified USP17, Ub-rhodamine cleavage fluorescence, 3 h | inhibition, % at 50 µM | 47,000 compounds, 6.5% hits | AID 1645855
# Target sequence (A8MUK1 whole entry, looked up): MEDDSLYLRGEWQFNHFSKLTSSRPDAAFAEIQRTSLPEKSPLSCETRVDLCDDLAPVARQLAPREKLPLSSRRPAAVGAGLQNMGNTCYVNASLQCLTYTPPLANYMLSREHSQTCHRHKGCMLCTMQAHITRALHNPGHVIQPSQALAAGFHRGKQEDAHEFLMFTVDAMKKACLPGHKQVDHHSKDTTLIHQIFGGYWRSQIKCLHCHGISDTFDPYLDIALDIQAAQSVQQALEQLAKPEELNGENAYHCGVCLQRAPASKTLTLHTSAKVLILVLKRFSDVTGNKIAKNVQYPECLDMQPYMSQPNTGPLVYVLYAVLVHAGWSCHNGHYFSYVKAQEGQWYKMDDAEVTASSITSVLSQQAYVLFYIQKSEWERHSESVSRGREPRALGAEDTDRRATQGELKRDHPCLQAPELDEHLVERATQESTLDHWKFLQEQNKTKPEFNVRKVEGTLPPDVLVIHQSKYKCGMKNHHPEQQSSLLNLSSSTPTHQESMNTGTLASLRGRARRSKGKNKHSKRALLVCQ
# UCHL1 inh = inhibitors of human UCHL1 deubiquitinase; 47,000 compounds, 0.2% hits; inhibition, % at 20 µM; AID 1645859; purified UCHL1, Ub-rhodamine cleavage fluorescence; P09936
# USP30 inh = human USP30 deubiquitinase inhibition. purified USP30, Ub-rhodamine cleavage fluorescence. inhibition, % at 25 µM. 47,000 compounds, 5.3% hits
# USP10 block = human USP10 deubiquitinase inhibition | Q14694 | 47,000 compounds, 1.1% hits | inhibition, % at 20 µM | purified USP10, Ub-rhodamine fluorescence, 60 min
# Hits are given with their value; 0 = inactive; - = not tested or not shown. No stated cut-off is given here; in the data, active means inhibition above about 30%; inactive means the rest.
SMILES,USP8 block,USP7 inh,USP17 inh,UCHL1 inh,USP30 inh,USP10 block
Fc1cccc(Cn2cc(-c3noc(-c4ccncc4)n3)nn2)c1,0,0,66,0,0,0
Cc1ccc(-c2nc3c(c(=O)c4ccccc4n3C)c(=O)n2-c2ccc(F)cc2)cc1,0,-,43.4,0,0,0
Cc1nc(Sc2ccc3ccccc3c2)c2oc3ccccc3c2n1,0,0,42.2,0,39.5,0
Cn1cnc(-c2nc(C(=O)NCCN3CCOCC3)c3ccccn23)c1,0,0,0,0,0,0
NC(=O)c1cccc(OCCOc2ccccc2)c1,0,0,0,0,49,0
CCc1ccccc1N(CC)C(=O)c1cccc2c1SCCC2=O,0,0,0,0,33,0
Cc1nc(-c2nnn(-c3ccccc3)c2C)sc1C(=O)NC(C)C,0,0,0,0,-,0
Cc1ccc(Cl)cc1NC(=O)CSc1nc2cn(C)nc2c(=O)n1CC1CC1,61,0,68,0,54,0
O=C1CC(c2ccccc2)N(c2nc(C(F)(F)F)nc3ccccc23)CCN1 (centres undefined),0,0,0,0,0,0
Cc1ccnc(Nc2nc(C)c(C(=O)NCCN3CCOCC3)s2)c1,0,0,0,0,0,0
CCOc1ccc(NC(=O)COc2ccccc2OC)c2cccnc12,33,0,0,0,0,0
O=c1c2cnc(N3CCc4ccccc4C3)nc2ccn1CCc1ccccc1,0,0,0,0,0,0
COc1ccc(Cc2nnc(Nc3ccccc3)[nH]c2=O)cc1,51,0,0,0,0,0
Cn1nc(CN2CCCCC2)c2c1CN(S(=O)(=O)c1ccccc1F)C2,0,0,0,0,0,0
COc1cc(NC(=O)CSc2nnc(-c3cc4ccccc4n3C)o2)cc(OC)c1,0,0,0,0,49,0
Cn1c2ccccc2c(=O)c2c(=O)n(Cc3ccccc3)c(-c3ccc(C(C)(C)C)cc3)nc21,0,0,49.9,0,0,0
COc1ccc(N2CC(c3nnc(NC(=O)c4ccco4)s3)CC2=O)cc1 (centres undefined),0,0,0,0,0,0
COc1ccc(-c2cc3c(=O)n(CC(=O)Nc4ccccc4C)ccn3n2)cc1,31,0,36,0,31,0
C=C[C@]1(C)CC[C@]2(C)[C@@H](C1)[C@@H](O)C[C@H]1[C@]3(C)CCC[C@@]12OC3=O,0,0,0,0,0,38.0
CC(C)CCSc1ncnc2c1sc1nc(C(C)C)c3c(c12)CCC3,0,0,0,0,0,0
Cc1ccccc1NC(=O)Cn1ccc2ccn(Cc3ccccc3)c2c1=O,49,0,0,0,0,0
CC(OC(=O)CNC(=O)c1ccc(Br)cc1)C(=O)Nc1ccc2c(c1)OCCO2 (centres undefined),0,0,66,0,0,0
COc1cccc(NS(=O)(=O)c2ccc3c(c2)N(C)CCO3)c1,0,0,0,0,0,0
CC(=O)Nc1cccc(C(=O)N2CCN(c3ccc(-c4nc(C)cs4)cn3)CC2)c1,0,0,0,0,0,0
O=C(Nc1noc2ccccc12)c1ccco1,47,0,0,0,0,0
SMILES,USP8 block,USP7 inh,USP17 inh,UCHL1 inh,USP30 inh,USP10 block
CS(=O)(=O)N1CCN(C(=O)C2CCCC2)CC(Cc2ccccn2)C1 (centres undefined),0,0,0,0,0,0
COc1cc(/C=C2\Oc3cc(OCC=C(C)C)ccc3C2=O)cc(OC)c1OC,0,0,0,0,0,0
CC(=O)N1CCC(Cc2cc(-c3ccc(F)cc3)no2)(C(=O)N2CCCC(C)(C)C2)CC1,0,0,0,0,0,0
O=C(COc1ccccc1-c1nnc(-c2ccccc2)o1)Nc1ccccc1F,0,0,46,0,0,0
COc1cccc(C(=O)Oc2ccc3c(C)c(C)c(=O)oc3c2)c1,0,0,49,0,0,0
COc1ccc(CCN2COc3c(cc(Cl)c4cccnc34)C2)cc1OC,97,0,93,31,49,0
O=C1[C@@H]2Cc3c([nH]c4ccccc34)C(CCc3ccccc3)N2C(=O)CN1CCN1CCOCC1 (some centres undefined),0,0,0,0,0,0
CC(=O)c1ccc(N2CCN(C(=O)c3cc(Cl)c4c(c3)OCCO4)CC2)cc1,0,0,64.0,0,34.0,0
O=C(NCc1cccnc1)c1c2c(NCC3CC3)ncnc2n2ccccc12,68.2,0,30.8,0,0,0
Cc1cc(C(=O)N[C@H]2[C@H](O)[C@H](O)C[C@@H]2c2ccccc2)c(C)o1,0,0,0,0,0,0
CCc1cc(=O)n(CC(=O)NCc2ccc(F)cc2)c(N2CCOCC2)n1,0,0,0,0,30.8,0
Cc1ccc(-c2ccc(Oc3nc(CN4CCOCC4)nc4sc5c(c34)CCC5)cc2)cc1,0,0,0,0,0,0
CC(C)CNC(=O)N1C[C@H]2C[C@H](C(=O)NCc3cccnc3)[C@@H](C1)O2,0,0,0,0,0,0
CC1SCC(=O)N(c2ccc(F)cc2)C1=O (centres undefined),0,0,0,0,0,0
O=C(NC1CCCCCC1)C(Cc1ccccc1)NS(=O)(=O)c1ccc2c(c1)OCCO2 (centres undefined),0,0,49,0,0,0
COc1ccc(-c2nc(SCC(=O)Oc3c(C)cccc3C)n3[nH]c(=O)cc3n2)cc1,83.4,0,0,0,0,45.7
SC(COCc1ccccc1)CN1CCN(c2ccccc2)CC1 (centres undefined),0,0,0,0,44.0,0
Cn1c(CN2CCOCC2)nnc1SCc1ccc(Cl)cc1,0,0,0,0,32,0
O=C(NCc1ccco1)c1ccc2c(c1)N(Cc1cccc(Cl)c1)C(=O)c1ccccc1S2,0,0,37.9,0,0,0
CC(C)Cn1nc(C(=O)N(CCc2cccs2)Cc2cccs2)c2ccccc2c1=O,0,0,32.5,0,0,0
O=C(Cn1ccc2ccn(Cc3ccccc3)c2c1=O)Nc1cccc(F)c1,32,0,49,0,0,0
COc1ccc(CSc2cccc3ccc(C)nc23)cc1F,0,0,0,0,0,0
CC1Oc2ccccc2C(=O)N(Cc2ccccc2)C1=O (centres undefined),0,0,0,0,32,0
COc1ccc(Nc2nc3c(S(=O)(=O)c4ccc(C(C)C)cc4)nnn3c3ccccc23)cc1,0,0,0,0,31.5,0
O=c1c2cc([N+](=O)[O-])ccc2nc(CN2CCN(c3ccccn3)CC2)n1-c1ccccc1F,0,0,0,0,61,0
Cc1nnc2c3ccccc3c(N3CCCCC3)nn12,0,0,0,0,0,0
COC(=O)c1ccc2c(=O)n(CCCCCC(=O)N3CCN(c4ccccc4OC)CC3)c(=O)[nH]c2c1,0,0,0,0,0,0
COc1ccc(Cc2nnc(NC(C)c3ccccc3)[nH]c2=O)cc1 (centres undefined),67,0,0,0,0,31
COCCn1c(=O)[nH]c(=O)c2c3c(cnc21)C(=O)CC(c1ccc(F)cc1)C3 (centres undefined),68,0,0,0,0,0
